Source: PubChem (SRMLSC)
This is a sample that favours compounds with a hit; in the whole collection about 6.3% have one here.
Spn MK inh – inhibitors of Streptococcus pneumoniae mevalonate kinase | inhibition, % at 10 µM | purified MK, PK/LDH-coupled NADH absorbance 340 nm | 0.48% of 65,000 active;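 active = ranked among the strongest by inhibition in the single 10 µM screen, a fixed top-ranked set picked for dose follow-up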
Spn DPM-DC inh – blocks S. pneumoniae diphosphomevalonate decarboxylase; purified DPM-DC, PK/LDH coupled NADH fluorescence; calls only at 10 µM; 0.49% of 65,000 active; AID 556;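 active = the 320 compounds with the highest percent inhibition in the single-dose primary screen, excluding strongly autofluorescent ones, cut at about 32% in these data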;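 note: kinetic rate of NADH fluorescence loss reporting ADP formed by the decarboxylase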
PMK inhibit – blocks S. pneumoniae phosphomevalonate kinase; purified PMK, PK/LDH-coupled NADH absorbance 340 nm; inhibition, % at 10 µM; 0.49% of 65,000 active; AID 539;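 active = top-ranked compounds by inhibition in the single 10 µM screen, taking a fixed number of the strongest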
A340 absorber – absorbance at 340 nm; fold change at 10 µM; compound absorbance at 340 nm, fold over control; 65,000 tested, under 10 active;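 active = at 10 µM dose, initial 340 nm absorbance at least 2 fold that of control wells; inactive = change under 2 fold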;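 note: initial absorbance extrapolated from kinetic A340 decline of NADH oxidation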
NADH enzymes – blocks coupling enzymes of NAD/NADH assays; 0.02% of 65,000 active; IC50, µM (highest dose often 10 µM); coupled PK/LDH NADH assays, four targets;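 active = single-dose screening hits from any of four coupled enzyme assays that gave an IC50 when retested across doses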;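 note: the DPM-DC format reads NADH fluorescence rather than 340 nm absorbance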
Autofluor 339 – intrinsic fluorescence of library compounds, ex339/em460 – biochemical, MLSMR library, data from DPM-DC assay, artefact control, profiling panel. 5.5% of 65,000 active. AID 709. fluorescence fold increase at 10 µM. compound autofluorescence, ex339/em460 nm, NADH buffer; stronger effect = higher value; 1 = no-compound wells, NADH background;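 active = at 10 µM, mean starting fluorescence two-fold or more over control wells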;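 note: signal is the first read of a kinetic run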
Each line names hits and unclear results; the compound was inactive in the other large screens.

COCCN1C=C(C(=O)OC)C(c2cc(Br)c(OC)c(OC)c2)C(C(=O)OC)=C1	Autofluor 339 2.3 (not shown: Spn DPM-DC inh)
c1nc(NCC2CCCO2)c2[nH]cnc2n1 (configuration not stated)	none
Cc1ccc2c(c1)cc(CN(Cc1ccco1)S(=O)(=O)c1ccccc1)c1nnnn12	none
Cc1nc2oc(C(=O)c3ccccc3)c(N)c2c2c1COC(C)(C)C2	none
COc1ccc(C(=O)NCc2oc(-c3ccccc3)cc2C(=O)O)cc1	none
COc1ccc(OC)c(NC(=O)C2CCN(c3nc(C)cc(C)n3)CC2)c1	none
CC(=O)NC(CCS(C)(=O)=O)C(=O)Nc1c(C)cccc1C (configuration not stated)	Spn MK inh 47.0
COC(=O)c1ccc(COc2ccc(C3C4=C(CCCC4=O)Nc4onc(C)c43)cc2)cc1 (configuration not stated)	Autofluor 339 2.4
CCc1cccc(NC(=O)c2ccc(Br)o2)c1	none
CCN(CC)CCN1C(=O)c2ccccc2NC1c1cccc(F)c1 (configuration not stated)	Autofluor 339 2.07 (not shown: Spn DPM-DC inh)
Nc1ccc(C(=O)c2ccc3c(c2)OCCO3)cc1N	none
O=c1[nH]c(-c2ccccc2O)nc2c1CCCC2	Autofluor 339 3.3
CCCOc1ccccc1-c1nc2c([nH]1)c(=O)[nH]c(=O)n2C	Autofluor 339 3.7 (not shown: Spn DPM-DC inh)
O=C(Nc1ccc2oc(=O)ccc2c1)c1ccco1	Autofluor 339 2.8
N#Cc1cc2cc3c(cc2nc1N1CCCCC1)OCCO3	Autofluor 339 3
CC1CCCCN1CC(=O)Nc1sc2c(c1C#N)CCC2 (configuration not stated)	none
Cc1nc(SC2C=CS(=O)(=O)C2)n[nH]1 (configuration not stated)	PMK inhibit 11.0
Cc1cc(=O)oc2cc(OC(C)C(=O)O)c(Cl)cc12 (configuration not stated)	Spn DPM-DC inh active, Autofluor 339 3.17
COC(=O)c1oc2nc(C)cc(C)c2c1N	Autofluor 339 3.9 (not shown: Spn DPM-DC inh)
Cc1c(O)c(CN2CCCC2)cc2c3c(c(=O)oc12)CCC3	Autofluor 339 3.74 (not shown: Spn DPM-DC inh)
CCOC(=O)c1[nH]c2ccc(OC)cc2c1NC(=O)C(C)N1CCC2(CC1)OCCO2 (configuration not stated)	Autofluor 339 3.8 (not shown: Spn DPM-DC inh)
Cc1ccc2[nH]c(=O)c(-c3noc(C(C)C)n3)cc2c1	Autofluor 339 2.2 (not shown: Spn DPM-DC inh)
COCC(=O)N(Cc1cc2cc(OC)ccc2[nH]c1=O)c1ccc(C)cc1	Autofluor 339 2.1 (not shown: Spn DPM-DC inh)
Cc1oc2c(CN3CCOCC3)c(O)ccc2c(=O)c1-c1ccccc1	Autofluor 339 3.87 (not shown: Spn DPM-DC inh)
CCCc1cc(-c2[nH]ncc2-c2ccc(C(=O)OCC)o2)c(O)cc1O	Autofluor 339 2.18
CCN1CCN(Cc2c(O)ccc3c(=O)c(-c4ccccc4OC)coc23)CC1	Autofluor 339 5 (not shown: Spn DPM-DC inh)
CC(CN1CCN(C)CC1)OC(=O)c1ccc(Cl)cc1 (configuration not stated)	PMK inhibit 28.0
CSc1nc(NC(C)(C)C)nc(Oc2ccc(=O)[nH]n2)n1	none
O=C(CSc1ccc2nnc(-c3ccccc3)n2n1)NCC1CCCO1 (configuration not stated)	Autofluor 339 2.2
Cc1cccn2c(=O)c3cc(C(=O)NC4CCS(=O)(=O)C4)sc3nc12 (configuration not stated)	Autofluor 339 2.12 (not shown: Spn DPM-DC inh)
CCOc1ccc(N(C)S(=O)(=O)c2ccc3[nH]cc(C(=O)NCC4CCCO4)c(=O)c3c2)cc1 (configuration not stated)	none
COc1ccc(-c2cc(C(F)(F)F)n3nc(C(=O)Nc4cc(C)on4)cc3n2)cc1OC	Autofluor 339 3.82 (not shown: Spn DPM-DC inh)
CS(=O)(=O)c1ccc2nc(NC(=O)CCC(=O)c3cccs3)sc2c1	none
CCCCCn1c2nc3ccccc3nc2c2c(=O)n(CC(C)C)cnc21	none
CCOC(=O)c1sc(=NC(=O)c2ccc(S(=O)(=O)N3CCOCC3)cc2)n(C)c1C	none
c1ccc(-n2nnnc2SCc2cn3ccccc3n2)cc1	none
N#Cc1ccc(-c2cccnc2)nc1SCC(=O)Nc1sc2c(c1C#N)CCC2	Spn MK inh 62.0
CCCOc1ccc(-c2nc(C#N)c(N3CCN(CC)CC3)o2)cc1	Autofluor 339 3.4 (not shown: Spn DPM-DC inh)
Cc1ccc(C)c2[nH]c(=O)c(CN(CCN3CCCC3)C(=O)Nc3cccc(Cl)c3)cc12	none
Cc1ccc2[nH]c(=O)c(CN(CCCN3CCOCC3)C(=O)NC3CCCCC3)cc2c1	none
COc1ccc(F)cc1CN1CCN(c2cc(C)nc3c4c(C)cc(C)nc4nn23)CC1	Autofluor 339 3.9 (not shown: Spn DPM-DC inh)
